From PubChem BioAssay
“And” between values parts separate entries of the source, which are not always exact repeats. Identical values can stand only once.

Test system: not listed separately
Experiment: probe aLAP1 signal on lysate-treated microarray – cell lysate, small-molecule microarray, COS7 lysate, primary screen (AID 1124);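 note: lysate comes from COS7 cells expressing LAP1 and is applied at 0.3 µg/mL; score merges spot fluorescence near 667 nm with signal-to-noise over triplicate slides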
Conditions: probe aLAP1, fluorescence, higher = more signal

SMILES	composite z-score
C=CCN(C(=O)C(c1cccs1)N(CCOCCO)C(=O)/C=C\C(=O)O)c1ccc(OC)cc1 (stereo unspecified)	0.164 and -0.531
C#CCN1C(/C=C/c2ccccc2)C(=O)OC[C@H]1c1ccccc1 (stereo partly specified)	-0.317 and 0.0886
CO[C@@H]1COC(=O)CC=C[C@H](C)COC(=O)[C@H](C)NC(=O)CC=C[C@H]1C	-0.235
Cc1cc2c(nc1C)CCCN2CC(O)CN1CCCc2nc(-c3ccc(Br)cc3)ccc21 (stereo unspecified)	0.741 and 0.489
C=CCN(CCCCC)C(=O)C(c1cccs1)N(CCOCCO)C(=O)/C=C\C(=O)O (stereo unspecified)	-0.0541 and 0.235
COc1ccc(-c2ccc3c(n2)CCCN3CC(O)CN2CCCc3nc(-c4ccc(Br)cc4)ccc32)cc1 (stereo unspecified)	0.984 and 0.29
C=C[C@H](OC)[C@@H](O)c1ccc(OCCO)cc1	0.581 and -0.234
C=CCN(C(=O)C1N(CCCCCCO)C(=O)C2C(C(=O)O)C3C=CC21O3)c1ccc(OC)cc1 (stereo unspecified)	1.44 and 0.066
O=C1C[C@]2(c3ccc([N+](=O)[O-])cc3)C(=O)N(Cc3ccccc3)c3cc(CO)ccc3[C@H]2N1C1CCCCC1	0.679 and -0.627
C=CCN(C(=O)C1N(c2c(Cl)cccc2CO)C(=O)C2C(C(=O)O)C3C=CC21O3)c1ccc(OC)cc1 (stereo unspecified)	0.137 and -0.803
C=CCN(C(=O)C1N(CCOCCO)C(=O)C2C(C(=O)O)C3C=CC21O3)C(C)(C)C (stereo unspecified)	-0.882 and -0.478
COC(=O)C1=C2N(Cc3ccccc3)C(C)=C(C(=O)OC)[C@@H](c3ccccc3)N2C(=O)[C@](O)(C(=O)OC)C1	-0.109 and 0.809
O=c1n(-c2ccccc2)c(=O)n2n1CC[C@@H]1C(=NOC[C@@H](O)COCc3ccco3)[C@H]3O[C@H]3[C@@H](O)[C@@H]12	-0.0025 and -0.111
CC(CO)N1C(=O)[C@@H]2C3C(=O)OCCC=C[C@H]3OC23C=CCN(c2ccc(Cl)cc2)C(=O)[C@@H]13 (stereo partly specified)	-0.102 and -0.304
CC(C)[Si]1(C(C)C)OCc2cc(CCCc3cc4c(c(CCc5ccccc5)n3)[Si](C(C)C)(C(C)C)OC4)nc(CCc3ccccc3)c21	0.485 and 0.0666
C=CCN(Cc1ccccc1)C(=O)C1N(CCOCCO)C(=O)C2C(C(=O)O)C3C=CC21O3 (stereo unspecified)	1.24 and -0.375
C[N+](C)(C)CCCCCCNC(=O)[C@H]1C[C@H]2C(=O)N[C@@H](CCCC[N+](C)(C)C)C(=O)N2[C@H]1c1cccc(OCCO)c1	0.479 and 0.285
CCCCCN1CC=CC23O[C@@H]4C=CCCOC(=O)C4[C@H]2C(=O)N(C(C)CO)[C@@H]3C1=O (stereo partly specified)	0.114 and 0.885
O=C1[C@H]2[C@H]3[C@H](O)[C@H](O)CC(=NOCc4ccccc4)[C@H]3CC[C@H]2C(=O)N1Cc1ccccc1	-0.123
CO[C@H]1COC(=O)CC=C[C@H](C)[C@H](OC)COC(=O)[C@@H](C)COC(=O)CC=C[C@@H]1C	-0.497 and -0.561
CN1C(=O)C2CC=C([C@H]3Oc4ccccc4S(=O)(=O)N4CCC[C@@H]34)CC2C1=O (stereo partly specified)	0.892 and -0.263
C[C@@H](ON=C1[C@H]2CCn3c(=O)n(-c4ccccc4)c(=O)n3[C@H]2[C@H](O)[C@@H]2O[C@H]12)c1cn([C@H](CO)Cc2ccccc2)nn1	0.012
CCOC(=O)C[C@H]1[C@H](OC(=O)c2ccccc2-c2ccccc2)[C@@H](NC(=O)Cc2ccc(OC)cc2)c2cc(OCCCO)ccc2N1C(=O)c1ccc2ccccc2n1	-0.264 and 0.286
CCOC(=O)[C@H](CC(C)C)NC(=O)CCC1CC(OC(=O)NCc2cccc3ccccc23)CC2(CCCC(COC(=O)NCc3ccccc3)O2)O1 (stereo partly specified)	-0.384
Cc1ccc(S(=O)(=O)N[C@@H]2COC(=O)CC=C[C@@H](C)[C@@H]3C=C[C@H](O)[C@@H](COC(=O)CC=C[C@H]2C)O3)cc1	0.0386 and 0.26
CO[C@@H]1COC(=O)[C@H](Cc2ccccc2)NC(=O)CC=C[C@@H](C)[C@H](OC)COC(=O)[C@@H](C)NC(=O)CC=C[C@H]1C	-0.502 and 0.07

Test system: Sam68 (KHDRBS1)
Experiment: compounds binding KHDRBS1 protein – biochemical, small-molecule microarray, 635 nm fluorescence, primary screen (AID 1125);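 note: score merges 667 nm channel intensity with signal to noise over triplicate slides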
Conditions: higher = more signal

SMILES	composite z-score
CC(C)=NOC[C@@H](O)COCc1ccco1	-2.3
COC(=O)C1=C(C)N(Cc2ccccc2)C2=C(C(C)=O)C[C@@](O)(C(=O)OC)C(=O)N2[C@@H]1c1ccccc1	1.24 and -0.523
COC(=O)[C@@]1(Cc2ccc(OC)cc2)[C@H]2c3cc(C(=O)N(C)C)n(Cc4ccc(O)c(OC)c4)c3C[C@H]2CN1C(=O)c1ccccc1	0.725 and 1.22
C=CC[C@H](O)c1ccc(OCCO)cc1	-0.769 and -2.69
CC(C)=NO[C@@H](C)c1cc(-c2c(C)cc(C)cc2C)no1	-0.228
C[N+](C)(C)CCCCNC(=O)[C@H]1C[C@H]2C(=O)N[C@@H](CCCC[N+](C)(C)C)C(=O)N2[C@H]1c1ccc(O)cc1	1.32 and 0.681
C[C@@]1([C@@H](NC(=O)Cc2ccccc2)c2ccc(-c3ccccc3)cc2)C[C@H]1C1CCCCC1	0.158 and 0.69 and 1.33
CCN1C(=O)[C@H]2[C@H]3[C@H](O)[C@H](O)CC(=NOC)[C@@H]3CC[C@H]2C1=O	-0.478
O=C1NC(=O)C2C1C=CC(C(O)c1ccc([N+](=O)[O-])cc1)N2Nc1ccc(Cl)cc1Cl (stereo unspecified)	0.415 and 0.584
C=C[C@H](C)[C@@H](O)c1ccc(OCCO)cc1	-1.42 and -0.873
CC(C)CON=C1C[C@@H](O)[C@@H](O)[C@@H]2[C@@H]3C(=O)N(c4cccc(Oc5ccccc5)c4)C(=O)[C@@H]3CC[C@H]12	0.594
CO[C@H]1COC(=O)CC=C[C@@H](C)COC(=O)[C@H](CCSC)NC(=O)CC=C[C@@H]1C	0.982 and 1.31
C=C[C@@H](OC)[C@H](O)c1ccc(OCCO)cc1	-0.352 and -1.38
CCOC(=O)c1ccc(NC(=O)O[C@H]2[C@H](OC(=O)Nc3ccccc3)[C@@H](OC(=O)Nc3ccccc3)[C@@H](OC)O[C@@H]2CO)cc1	1.31
C=CCN(C(=O)C(c1cccs1)N(CCOCCO)C(=O)/C=C\C(=O)O)c1ccc(OC)cc1 (stereo unspecified)	-1.75 and -1.35
C#CCN1C(/C=C/c2ccccc2)C(=O)OC[C@H]1c1ccccc1 (stereo partly specified)	0.224 and 0.889
CO[C@@H]1COC(=O)CC=C[C@H](C)COC(=O)[C@H](C)NC(=O)CC=C[C@H]1C	0.548
Cc1cc2c(nc1C)CCCN2CC(O)CN1CCCc2nc(-c3ccc(Br)cc3)ccc21 (stereo unspecified)	1.29
C=CCN(CCCCC)C(=O)C(c1cccs1)N(CCOCCO)C(=O)/C=C\C(=O)O (stereo unspecified)	-0.856 and -0.0967
COc1ccc(-c2ccc3c(n2)CCCN3CC(O)CN2CCCc3nc(-c4ccc(Br)cc4)ccc32)cc1 (stereo unspecified)	0.764 and 0.301

SMILES	composite z-score
C=C[C@H](OC)[C@@H](O)c1ccc(OCCO)cc1	-0.924 and -0.595
C=CCN(C(=O)C1N(CCCCCCO)C(=O)C2C(C(=O)O)C3C=CC21O3)c1ccc(OC)cc1 (stereo unspecified)	-0.931 and -2.13
O=C1C[C@]2(c3ccc([N+](=O)[O-])cc3)C(=O)N(Cc3ccccc3)c3cc(CO)ccc3[C@H]2N1C1CCCCC1	0.802 and 0.377
C=CCN(C(=O)C1N(c2c(Cl)cccc2CO)C(=O)C2C(C(=O)O)C3C=CC21O3)c1ccc(OC)cc1 (stereo unspecified)	-0.608 and -1.33
C=CCN(C(=O)C1N(CCOCCO)C(=O)C2C(C(=O)O)C3C=CC21O3)C(C)(C)C (stereo unspecified)	-1.29 and -0.941
COC(=O)C1=C2N(Cc3ccccc3)C(C)=C(C(=O)OC)[C@@H](c3ccccc3)N2C(=O)[C@](O)(C(=O)OC)C1	0.776 and 0.133
O=c1n(-c2ccccc2)c(=O)n2n1CC[C@@H]1C(=NOC[C@@H](O)COCc3ccco3)[C@H]3O[C@H]3[C@@H](O)[C@@H]12	0.623 and -0.34
CC(CO)N1C(=O)[C@@H]2C3C(=O)OCCC=C[C@H]3OC23C=CCN(c2ccc(Cl)cc2)C(=O)[C@@H]13 (stereo partly specified)	-0.805 and 0.2
CC(C)[Si]1(C(C)C)OCc2cc(CCCc3cc4c(c(CCc5ccccc5)n3)[Si](C(C)C)(C(C)C)OC4)nc(CCc3ccccc3)c21	0.23 and 0.716
C=CCN(Cc1ccccc1)C(=O)C1N(CCOCCO)C(=O)C2C(C(=O)O)C3C=CC21O3 (stereo unspecified)	-0.604 and -0.238
C[N+](C)(C)CCCCCCNC(=O)[C@H]1C[C@H]2C(=O)N[C@@H](CCCC[N+](C)(C)C)C(=O)N2[C@H]1c1cccc(OCCO)c1	0.861 and 0.669
CCCCCN1CC=CC23O[C@@H]4C=CCCOC(=O)C4[C@H]2C(=O)N(C(C)CO)[C@@H]3C1=O (stereo partly specified)	0.656 and 0.708
O=C1[C@H]2[C@H]3[C@H](O)[C@H](O)CC(=NOCc4ccccc4)[C@H]3CC[C@H]2C(=O)N1Cc1ccccc1	-0.873
CO[C@H]1COC(=O)CC=C[C@H](C)[C@H](OC)COC(=O)[C@@H](C)COC(=O)CC=C[C@@H]1C	0.467 and 0.0015
CN1C(=O)C2CC=C([C@H]3Oc4ccccc4S(=O)(=O)N4CCC[C@@H]34)CC2C1=O (stereo partly specified)	-1.08 and -1.56
C[C@@H](ON=C1[C@H]2CCn3c(=O)n(-c4ccccc4)c(=O)n3[C@H]2[C@H](O)[C@@H]2O[C@H]12)c1cn([C@H](CO)Cc2ccccc2)nn1	0.209
CCOC(=O)C[C@H]1[C@H](OC(=O)c2ccccc2-c2ccccc2)[C@@H](NC(=O)Cc2ccc(OC)cc2)c2cc(OCCCO)ccc2N1C(=O)c1ccc2ccccc2n1	-0.636 and 0.641
CCOC(=O)[C@H](CC(C)C)NC(=O)CCC1CC(OC(=O)NCc2cccc3ccccc23)CC2(CCCC(COC(=O)NCc3ccccc3)O2)O1 (stereo partly specified)	-0.903
Cc1ccc(S(=O)(=O)N[C@@H]2COC(=O)CC=C[C@@H](C)[C@@H]3C=C[C@H](O)[C@@H](COC(=O)CC=C[C@H]2C)O3)cc1	-0.132 and 0.293
CO[C@@H]1COC(=O)[C@H](Cc2ccccc2)NC(=O)CC=C[C@@H](C)[C@H](OC)COC(=O)[C@@H](C)NC(=O)CC=C[C@H]1C	1.09 and 0.672
